16 compounds from PubChem BioAssay (EPA / NIEHS) can be followed below.

“And” between values parts separate entries of the source, which are not always exact repeats. Identical values can stand only once. Records with an inconclusive call do not appear. Some structures have more than one record in an assay (separate samples or runs), and their calls can disagree. The source made the active and inactive calls. The calls were made as follows, unless noted: active = hit-call score of the fitted dose curve at least 0.9, where 1 is the maximum; inactive = score below 0.9.

Read-out in test [1]: Tumor necrosis factor (Homo sapiens) (UniProt P01375)
The test can be described thus: BSK_BT_xTNFa: BioMAP Diversity Plus: BT Assay for Tumor necrosis factor alpha (TNF-alpha) Biomarker Activity (AID 2284230). The settings on record: primary human B cells with PBMC. An outline of the steps: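 B cells with PBMC in co-culture, dosed and sampled at 24 h; secreted TNF-alpha measured by Luminex xMAP bead assay. Activity fitted in the gain direction against DMSO as negative control and baseline.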

Read-out in test [2]: Vascular cell adhesion molecule 1 (VCAM1), VCAM1 (gene 7412)
The test can be described thus: BSK_MyoF_VCAM1: BioMAP Diversity Plus: MyoF Assay for Vascular cell adhesion molecule 1 (VCAM1) Biomarker Activity (AID 2284231). Conditions: primary human lung fibroblasts. An outline of the steps: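 Primary human lung fibroblasts (BioMAP MyoF system) dosed with chemical, VCAM-1 measured by ELISA 24 hours later. Fitted in the positive direction against DMSO; parallel SRB staining assessed cytotoxicity.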

Read-out in test [3]: Collagen I, COL1A1 (gene 1277)
The test can be described thus: BSK_MyoF_CollagenI: BioMAP Diversity Plus: MyoF Assay for Collagen I Biomarker Activity (AID 2284238). The settings on record: primary human lung fibroblasts. In outline: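 Primary human lung fibroblasts (MyoF system) treated 24 h; Collagen I quantified by ELISA and fitted in positive direction against DMSO. Parallel SRB total-protein staining assessed overt cytotoxicity.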

Read-out in test [4]: Collagen III, COL3A1 (gene 1281)
Description: BSK_MyoF_CollagenIII: BioMAP Diversity Plus: MyoF Assay for Collagen III Biomarker Activity (AID 2284239). The settings on record: primary human lung fibroblasts. An outline of the steps: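 Primary human lung fibroblasts (BioMAP MyoF system) exposed 24 h. Collagen III measured by ELISA; positive-direction fit relative to DMSO.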

Test [5] in a line: CCTE_Mundy_HCI_hNP1_CellTiter: CCTE's Cell Titer-Glo 2 Assay in human neuroprogenitor cells for Viability, Mundy Lab (AID 2284241; active = hit-call score of the fitted dose curve at least 0.9, where 1 is the maximum). An outline of the steps:
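Human neural progenitor cells (hNP1, WA09-derived) were plated on poly-L-ornithine/laminin and grown 40 to 44 hours at 37 °C, 5% CO2 before chemical addition. Twenty-four hours later, ATP was measured by CellTiter-Glo luminescence; loss of signal versus DMSO indicates reduced viability.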
(Cellular ATP, detected with luciferase, serves as a proxy for viable cell number.)

Read-out in test [6]: Interleukin 17F (IL17F), IL17F (gene 112744)
The test can be described thus: BSK_BT_xIL17F: BioMAP Diversity Plus: BT Assay for Interleukin 17F (IL17F) Biomarker Activity (AID 2284243). The settings on record: primary human B cells with PBMC. In outline: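 Human PBMC co-cultured with B cells, compound exposure 24 h; secreted IL-17F quantified by Luminex xMAP, referenced to DMSO control. PBMC viability measured in parallel by Alamar Blue reduction.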

Read-out in test [7]: Actin alpha 1 (ACTA1), ACTA1 (gene 58)
Description: BSK_MyoF_ACTA1: BioMAP Diversity Plus: MyoF Assay for Actin alpha 1 (ACTA1) Biomarker Activity (AID 2284244). The settings on record: primary human lung fibroblasts. An outline of the steps: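 ELISA read-out of a-SMA in primary human lung fibroblast cultures, 24 h post-dosing. Activity scored in the positive direction versus DMSO baseline.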

Read-out in test [8]: Interleukin 2 (IL2), IL2 (gene 3558)
The test can be described thus: BSK_BT_xIL2: BioMAP Diversity Plus: BT Assay for Interleukin 2 (IL2) Biomarker Activity (AID 2284245). Conditions: primary human B cells with PBMC. In outline: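 Readout: supernatant IL-2 via Luminex xMAP after 24 h chemical dosing of a B cell/PBMC primary human co-culture. DMSO serves as negative control and baseline; increases in signal were fitted.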

Read-out in test [9]: Basic fibroblast growth factor (bFGF), FGF2 (gene 2247)
Description: BSK_MyoF_bFGF: BioMAP Diversity Plus: MyoF Assay for Basic fibroblast growth factor (bFGF) Biomarker Activity (AID 2284246). The settings on record: primary human lung fibroblasts. An outline of the steps: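 Primary human lung fibroblast culture, 24 h compound exposure; ELISA read-out of bFGF. Positive-direction fit vs DMSO baseline. Cytotoxicity: SRB stain (0.1% SRB, 10% TCA fixation, 560 nm) in parallel wells.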

Read-out in test [10]: Collagen IV, COL4A1 (gene 1282)
Description: BSK_MyoF_CollagenIV: BioMAP Diversity Plus: MyoF Assay for Collagen IV Biomarker Activity (AID 2284247). Conditions: primary human lung fibroblasts. In outline:
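ELISA read-out of Collagen IV in lung fibroblast cultures, 24 h post-dosing; gain of signal relative to DMSO vehicle baseline defines activity.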

Tumor necrosis factor (Homo sapiens), sequence (P01375 whole entry, looked up): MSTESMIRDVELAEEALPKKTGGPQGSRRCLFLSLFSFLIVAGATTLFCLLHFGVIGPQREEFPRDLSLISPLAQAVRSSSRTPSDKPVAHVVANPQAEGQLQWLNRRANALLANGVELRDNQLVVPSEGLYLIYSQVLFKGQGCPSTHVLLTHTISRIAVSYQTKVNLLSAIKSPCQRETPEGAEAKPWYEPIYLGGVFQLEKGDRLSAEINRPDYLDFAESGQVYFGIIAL

In general, AC50 refers to the concentration giving half of the maximal activity seen. For the compound `C=CC(=O)OCC(F)(F)C(F)(F)C(F)(F)COC(=O)C=C`, the AC50 in test [1] is 8.9 µM (active) and 9.3 µM (active); in test [2] it was 9.52 µM (active) and 9.72 µM (active); in [3], 9.95 µM (active) and 11.1 µM (active); in test [4] it was 13.9 µM (active) and 14.7 µM (active); in test [6], 2.89 µM (active) and 3.25 µM (active); in test [7] it was 8.23 µM (active) and 4.42 µM (active). For the same compound, the AC50 was 9.03 µM (active) and 9.56 µM (active) in [8]; 15.9 µM (active) and 14.7 µM (active) in test [9]. The outcome in [5] and in test [10] was inactive.
As for `CO[Si](C)(CCC(F)(F)C(F)(F)C(F)(F)C(F)(F)C(F)(F)C(F)(F)F)OC`, the result in [1], in test [2], in test [3], in test [4], in test [6] and in test [7] was inactive. For the same compound, the result in [8] and in [9] was inactive.
Turning to `CCN(CCO)S(=O)(=O)C(F)(F)C(F)(F)C(F)(F)C(F)(F)C(F)(F)C(F)(F)C(F)(F)C(F)(F)F`, the AC50 in test [1] was 21.7 µM (active) and 30 µM (active); in [2], 12.6 µM (active) and 13 µM (active); in [3] it was 19.9 µM (active) and 20.3 µM (active); in test [4], 18.9 µM (active) and 23.2 µM (active); in [6] it was 13 µM (active) and 12.6 µM (active); in test [7], 19.5 µM (active). The AC50 in test [8] was 26.7 µM (active) and 25.7 µM (active); in test [9], 43 µM (active). Further, the result in [5], in [7] and in test [9] was inactive.
On to `O=C(O)C(F)(F)C(F)(F)C(F)(F)OC(F)(C(F)(F)F)C(F)(F)F`, for which the outcome in [1], in test [2], in test [3], in [4], in [5] and in test [6] was inactive. Besides, the outcome in test [7], in test [8], in test [9] and in test [10] was inactive.
Take `CNS(=O)(=O)C(F)(F)C(F)(F)C(F)(F)C(F)(F)C(F)(F)C(F)(F)C(F)(F)C(F)(F)F`: the AC50 was 44.9 µM (active) in test [1]; 16.4 µM (active) and 7.34 µM (active) in test [6]. Also, the outcome in test [1], in [2], in test [3], in test [4], in test [7] and in test [8] was inactive. In addition, the result in [9] was inactive.
As to `O=C(O)C(F)(F)C(F)(F)C(F)(F)OC(F)(F)F`, the outcome in test [1], in [2], in [3], in [4], in test [5] and in test [6] was inactive. Moreover, the outcome in [7], in test [8], in test [9] and in [10] was inactive.
On to `CCN(CC)c1ccc(C=O)cc1`, for which the outcome in [1], in test [2], in [3], in [4], in test [6] and in test [7] was inactive. In addition, the outcome in [8] and in test [9] was inactive.
As for `O=C(Cl)C(F)(F)C(F)(F)C(F)(F)C(F)(F)C(F)(F)C(F)(F)C(F)(F)F`, the outcome in test [1], in test [2], in [3], in [4], in test [6] and in test [7] was inactive. Besides, the outcome in [8] and in test [9] was inactive.
As to `C=CC(=O)OCC(F)(F)C(F)(F)C(F)(F)C(F)(F)C(F)(F)C(F)(F)C(F)(F)C(F)F`, the AC50 in test [1] was 35.1 µM (active) and 6.23 µM (active); in [2], 27.2 µM (active) and 37.2 µM (active); in test [6] it was 18.8 µM (active); in test [7] it was 30 µM (active) and 19.5 µM (active); in [8], 44.5 µM (active). In addition, the result in [3], in test [4], in test [8], in test [9] and in [10] was inactive.
`O=S(=O)(OCC(F)(F)F)C(F)(F)C(F)(F)C(F)(F)C(F)(F)F`: the AC50 in test [1] is 3.48 µM (active). For the same compound, the result in test [1], in test [2], in test [3], in test [4], in test [6] and in test [7] was inactive. The outcome in test [8] and in test [9] was inactive.
For the compound `C[Si](Cl)(Cl)CCC(F)(F)C(F)(F)C(F)(F)C(F)(F)C(F)(F)C(F)(F)F`, the AC50 in test [1] is 3.33 µM (active). In addition, the result in test [1], in test [2], in [3], in test [4], in test [6] and in test [7] was inactive. In addition, the result in [8] and in [9] was inactive.
For the compound `O=C(F)C1(F)C(F)(F)C(F)(F)C(F)(F)C(F)(F)C1(F)F`, the outcome in test [1], in test [2], in test [3], in test [4], in test [5] and in test [6] was inactive. In addition, the outcome in test [7], in test [8], in [9] and in [10] was inactive.
As for `O=C(O)C(F)(F)C(F)(F)C(F)(F)C(=O)O`, the result in test [1], in test [2], in [3], in test [4], in test [6] and in test [7] was inactive. The result in test [8] and in test [9] was inactive.
Consider `O=C=Nc1cccc2c(N=C=O)cccc12`, for which the result in test [1], in test [2], in test [3], in [4], in test [6] and in test [7] was inactive. In addition, the outcome in test [8] and in [9] was inactive.
`NC(O)(C(F)(F)F)C(F)(F)F`: the outcome in [1], in test [2], in test [3], in test [4], in [5] and in test [6] was inactive. Further, the outcome in [7], in test [8] and in test [9] was inactive.
For `O=C(O)C(F)(F)C(F)(F)C(F)(F)C(F)(F)C(F)(F)C(F)(F)C(F)F`, the outcome in [1], in test [2], in test [3], in [4], in test [6] and in test [7] was inactive. Moreover, the outcome in [8] and in test [9] was inactive. For the same compound, in test [7], the AC50 is 0.232 µM (active).
